Compound activity (PubChem)
Compounds with a hit are over-represented: about 2.1% of the library has one in this group of screens.
BaF3 tox: parental Ba/F3 viability inhibition as JAK2V617F counter-screen; 220,000 tested, 1.1% active; AID 1486; inhibition, % at 5.6 µM; CellTiter-Glo ATP luminescence;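 active = inhibition above a per-campaign cutoff, the mean inhibition of all tested compounds plus 3 SD, cut at about 27% in these data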;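 note: 0% = DMSO wells and 100% = JAK Inhibitor I control wells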
APP 5UTR inh: APP translation inhibition. AID 1285. inhibition, % at 2 µM. 190,000 tested, 0.82% active. SH-SY5Y APP 5'UTR-luciferase reporter, luminescence;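 active = inhibition above a set limit, derived from the sample mean plus 3 SD, cut at about 45% in these data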
Ba/F3 V617F tox: reduce viability of Ba/F3 cells dependent on JAK2V617F; Ba/F3 EpoR-JAK2V617F viability, ATP luminescence; inhibition, % at 5.6 µM; 220,000 tested, 1.1% active;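 active = inhibition above the campaign mean plus 3 SD over all tested compounds, cut at about 24% in these data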;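 note: cytokine-independent growth of Ba/F3 cells driven by EpoR plus mutant JAK2; 0% = DMSO-treated cells and 100% = JAK inhibitor I control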
IEC-6 tox: kills IEC-6 intestinal cells in KLF5 counter-screen | IEC-6 cytotoxicity, luminescence viability | inhibition, % at 5 µM | 290,000 tested, 0.78% active | AID 1825; in the data active = inhibition above about 22%;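 note: 0% = plate median of test compound wells and 100% = cytotoxic reference compound wells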
aSyn UTR inh: 5' untranslated region of α-synuclein, MLPCN primary screen; 300,000 tested, 0.82% active; alpha-synuclein 5'UTR reporter, inhibitor activity; inhibition, % (tested at 7.5 µM); in the data active = inhibition above about 60%;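 note: H4 neuroglioblastoma cells stably carrying SNCA 5'UTR luciferase fusion; 0% = DMSO wells and 100% = positive control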
KLF5 inh: suppresses KLF5 promoter-driven expression; inhibition, % at 5 µM; DLD-1 KLF5 promoter-luciferase reporter, luminescence; AID 1700; 290,000 tested, 0.23% active;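 active = inhibition above a per-plate limit of that plate's mean compound inhibition plus 3 SD, cut at about 60% in these data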;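 note: 0% = DMSO wells and 100% = LY294002 at 200 µM; higher means less KLF5 promoter-driven luciferase light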
Starred values were filed as active, the others as inactive; / = no result shown.

SMILES	BaF3 tox	APP 5UTR inh	Ba/F3 V617F tox	IEC-6 tox	aSyn UTR inh	KLF5 inh
Cc1ccc(Cl)cc1N1CCN(C(=S)NCCc2ccccc2)CC1	7.0	-14.4	0.0	-2.6	-13.0	-31.9
Cc1nn(C(=O)C(C)N2C(=O)c3ccccc3C2=O)c(C)c1Br (stereo unspecified)	93.9*	-3.0	-1.2	-4.0	-15.0	-13.9
Nc1c(-c2ccccc2Cl)cnn1-c1cccc([N+](=O)[O-])c1	46.4*	-31.9	1.5	2.4	-20.3	-16.2
CCOc1cc(CNCCc2ccc(S(N)(=O)=O)cc2)ccc1OCC(=O)NC(C)(C)C	-1.6	10.0	-4.2	-2.7	/	-34.3
CN(C)CCn1c2c(c(SCC(=O)Nc3ccc4c(c3)OCCO4)nc1=O)CCCC2	/	/	/	/	-4.8	/
COc1cc(OC)cc(C(=O)NNC(=O)c2ccccn2)c1	-2.2	37.8	-2.6	8.8	72.7*	13.6
COc1ccc(/C=N/NC(=O)c2[nH]c3ccc(Br)cc3c2-c2ccccc2)c(C(=O)O)c1OC	0.4	/	-3.9	0.4	-7.7	2.8
CCCN(Cc1ccccc1)C(=S)Nc1cccc(C(F)(F)F)c1	33.2*	4.0	34.2*	-0.7	-1.2	-11.5
Cc1cccc(NC(=O)C2CCN(S(=O)(=O)c3c(C)noc3C)CC2)c1	/	/	/	-8.0	3.5	-43.2
CCC(=O)Nc1cccc(C(=O)/C=C/c2cc(Br)ccc2OC)c1	8.2	75.0*	4.4	1.4	-125.2	-22.8
C[C@H]1O[C@H](O[C@H]2[C@H](O)[C@@H](O)[C@@H](O[C@H]3[C@H](O)[C@@H](O)C(O)O[C@@H]3CO)O[C@@H]2CO)[C@H](O)[C@@H](O)[C@@H]1N[C@H]1C=C(CO)[C@@H](O)[C@H](O)[C@H]1O (stereo partly specified)	-6.7	/	23.8*	33.8*	-9.1	9.9
CC(=O)c1ccc(NS(=O)(=O)c2cccc(C(=O)Nc3ccccc3C(=O)O)c2)cc1	/	/	/	1.5	-12.6	-26.9
Cc1ccc(Nc2nc(N)nc(CN3CCCCCC3)n2)c(C)c1	8.4	-3.8	5.1	-1.5	3.6	-16.7
Cc1cccc2sc(N(CCCN(C)C)C(=O)CN3C(=O)c4ccccc4C3=O)nc12	10.1	4.3	6.8	3.1	-15.4	-21.6
C/C(=N\NS(=O)(=O)c1cccc([N+](=O)[O-])c1)c1cccnc1	1.4	-0.6	-0.9	1.6	-12.4	3.4
Cn1cc(CN2C[C@H]3CC[C@H]2C3)c(-c2ccccc2F)n1	31.4*	9.2	55.0*	10.5	19.0	-1.5
C/C(=N\NC(=S)Nc1ccc(F)cc1)C1CC1	91.9*	20.4	8.5	-1.2	-30.3	-44.0
CN1CCN(c2oc(-c3ccccc3)nc2S(=O)(=O)c2ccc(Br)cc2)CC1	/	/	/	-0.3	-6.4	-20.4
COc1ccccc1C(=O)NNC(=S)NC(=O)c1cc(OC)c(OC)c(OC)c1	6.9	8.8	2.1	4.8	72.5*	-33.1
CCOc1ccccc1NC(=O)C1CCCN(S(=O)(=O)c2c(C)[nH]c(=O)[nH]c2=O)C1 (stereo unspecified)	6.0	45.4*	4.2	0.8	-10.6	-0.8
On1onc2c3cc(-c4ccccc4)nc3ccc21	97.2*	60.8*	99.6*	3.0	/	-3.2
C/C(=N\NC(=O)C1(C)NC(C)(C)Cc2ccccc21)c1ccccc1 (stereo unspecified)	2.3	18.7	2.6	4.4	-13.1	-32.9
CCOc1cc(/C=N/NC(=O)CNc2cccc(C)c2)ccc1OC(=O)c1ccccc1	-0.7	-7.9	-0.4	-9.2	4.8	-5.3
Cc1ccc(S(=O)(=O)N2CCC(C(=O)NNC(=O)C3CC3)CC2)cc1Cl	5.2	-6.5	1.7	-2.9	16.8	-21.6
COc1cc(/C=N/n2c(C3CCCCC3)n[nH]c2=S)ccc1O	/	/	/	-3.1	33.6	-64.2
SMILES	BaF3 tox	APP 5UTR inh	Ba/F3 V617F tox	IEC-6 tox	aSyn UTR inh	KLF5 inh
CSc1ncccc1C(=O)NC1CC(C)(C)Cc2c1cnn2-c1ccccc1C (stereo unspecified)	/	/	/	2.4	25.2	-14.0
COc1ccc(N2CCN(S(=O)(=O)CCNC(=O)Cc3ccc([N+](=O)[O-])cc3)CC2)cc1	/	/	/	-0.3	65.3*	-28.1
CN1CCN(S(=O)(=O)c2ccc(N3CCN(S(=O)(=O)/C=C/c4ccccc4)CC3)nc2)CC1	47.4*	11.4	1.2	-0.7	-0.5	2.8
CCCn1c(N2CCN(CC(=O)c3c(C)n(C)c4ccc(OC)cc34)CC2)nc2c1c(=O)[nH]c(=O)n2C	0.0	3.3	2.0	7.1	62.6*	13.1
CN(C)CCCN(Cc1cc2cc3c(cc2[nH]c1=O)OCO3)C(=S)Nc1cccc(Cl)c1	46.5*	2.6	35.6*	-0.4	-45.2	-23.7
C/C(=N\NC(=O)c1cc(-c2cccnc2)nc2ccccc12)c1ccc(O)cc1O	4.6	65.6*	-1.2	3.4	105.0*	3.1
c1ccc2nc(-c3nc4ccccc4[nH]3)ccc2c1	14.7	-191.9	12.0	10.2	74.4*	-63.9
Nc1ccc2nc3c(c(Cl)c2c1)CCCC3	62.6*	/	17.3	3.2	-88.4	-26.3
Cc1nc2ccc(NC(=O)c3ccccc3)cc2s1	1.7	-82.2	-0.8	-1.1	-106.3	-94.1
COc1ccc(NS(=O)(=O)c2ccc(N3CCOCC3)c(NC(=O)c3ccc(F)cc3)c2)cc1	42.8*	-11.8	38.4*	2.8	-11.5	-9.6
Cc1cccc(C(=O)N[C@H](C(=O)Nc2cc(S(=O)(=O)N3CCCCC3)ccc2C)C(C)C)c1	1.5	-0.8	-2.6	-4.3	2.4	10.7
Cc1ccccc1C(=O)Nc1nnc(-c2ccco2)s1	-0.6	-140.8	-0.7	-1.9	65.1*	-136.9
CN(C)CCNC(=O)c1nn(C)c2c1CCc1ccccc1-2	/	/	/	1.6	0.9	-6.2
Cc1nn(-c2nnc(NC3CCCCC3)nn2)c(C)c1Br	4.5	-134.2	-4.3	10.0	-164.8	-52.2
Cn1ncc(Br)c1C(=O)N1CCCCCC1	/	/	/	-3.4	-0.5	-10.3
COc1ccc(C(=O)NCCNC(=O)c2cnccn2)cc1OC	/	/	/	-0.8	-7.2	-17.6
COc1cccc(NC(=O)CSc2nc3ccccc3cc2Cc2ccccc2)c1	-0.1	-5.3	-3.4	-6.2	21.7	-6.2
NC(=O)c1cc2cc(Cc3ccccc3Cl)ccc2oc1=O	2.5	-1.5	-5.1	-2.1	15.7	-8.5
COc1ccc(S(=O)(=O)Nc2ccccc2C(=O)N2CCOCC2)cc1Cl	/	/	/	-0.7	11.9	-21.6
CCOC(=O)CC1COCCN1C(=O)c1cc(COc2ccc(F)cc2Cl)on1 (stereo unspecified)	/	/	/	-2.6	-5.1	-43.0
Cc1ccc(OCC(=O)Nc2ccc3c(c2)nc(CCN2CCN(C)CC2)n3C)cc1	1.9	/	-0.4	-1.4	105.3*	-8.4
Cc1[nH]c2ccc(F)cc2c1CCN(Cc1cccnc1)C(=S)Nc1cccc(F)c1	28.4*	-15.3	31.1*	4.3	17.7	-13.4
CC(C)(C)C(=O)/C(=C\c1ccc([N+](=O)[O-])cc1)n1cncn1	90.5*	92.6*	96.7*	23.2*	-276.5	44.9
Cc1cc(C(=O)NCCC(c2ccccc2)c2ccccc2)c(C)o1	4.3	4.3	-1.5	-3.7	-21.7	-1.3
Cc1sc2nc3c4ccccc4c(NCc4ccco4)nn3c(=O)c2c1C	4.0	-135.9	4.0	-7.4	/	26.2
SMILES	BaF3 tox	APP 5UTR inh	Ba/F3 V617F tox	IEC-6 tox	aSyn UTR inh	KLF5 inh
CCN=C1S/C(=C\c2ccc(O)c(OCC)c2)C(=O)N1CC	3.7	-7.9	-2.4	6.7	68.2*	-18.4
O=C(Nc1nccs1)[C@@H]1CCCN1C(=O)c1cccs1	104.1*	-7.5	-1.6	-4.9	15.1	-4.0
CCOc1ccc(-c2cc3cc(OC)c(OC)cc3c(C)n2)cc1	2.1	-6.9	-1.4	-5.9	-29.7	-16.8
CC(C)(C)C(=O)NC(=S)NNC(=O)c1sc2ccccc2c1Cl	4.4	26.7	2.1	5.8	88.6*	-5.2
Cc1cc(NNC(=O)c2cccc(C(F)(F)F)c2)nc2c1c(C)nn2C	0.3	/	-2.3	10.7	-6.4	-2.1
CCC(O)CNc1nc(SC)nc2sc3c(c12)CCN(C)C3 (stereo unspecified)	57.4*	-1.9	-2.3	-5.1	15.1	-39.6
